Screening data: PubChem BioAssay, National Center for Advancing Translational Sciences (NCATS)
Rows were chosen to be rich in hits. Some 2.4% of all compounds tested hit in one or more screens of this group.
D2 ag-1: HTS Assay for Allosteric Agonists of the Human D2 Dopamine Receptor: Primary Screen for Agonists | 340,000 tested, 0.53% active | HEK293 T-REx D2 cells, calcium flux agonist mode | D(2) dopamine receptor (Homo sapiens), P14416 | activation, % at 2 µM;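 active = activation over 3 SD above normal in the single-dose calcium agonist read, cut at about 30% in these data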
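Tetracycline-induced HEK293 Trex cells with D2 receptor force-coupled to calcium signaling, plated overnight at 30 C and loaded with no-wash calcium dye. Calcium flux read kinetically for 180 s after compound addition; responses flag agonists.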
D2 PAM-1: Beta-Arrestin HTS for Positive Allosteric Modulators of the Human D2 Dopamine Receptor: Potentiators; potentiation, % (concentration not given with the values); D(2) dopamine receptor (Homo sapiens), P14416; AID 624464, 2012; 360,000 tested, 0.23% active; DiscoveRx D2 beta-arrestin cells, luminescence, 90 min; 100% = 57 uM dopamine signal; in the data active = potentiation above about 50%; inconclusive = mostly about 30% to 49%
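PathHunter beta-arrestin assay in DiscoveRx D2 cells. Compounds were added with an EC20 of dopamine (50 nM final) for 90 min at 37 deg C. Luminescence was read 1 h after detection reagent, with 57 uM dopamine as the EC100 control.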
D2 ag-2: Beta-Arrestin HTS for Positive Allosteric Modulators of the Human D2 Dopamine Receptor: Agonists | D(2) dopamine receptor (Homo sapiens), P14416 | DiscoveRx PathHunter D2 beta-arrestin, luminescence, 90 min; 100% = 57 uM dopamine signal | activation, % (concentration not given with the values) | 360,000 tested, 0.084% active; in the data active = activation above about 40%; inconclusive = between about 15% and that limit
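DiscoveRx PathHunter D2 beta-arrestin cells (2,100/well) attached overnight, then compound-stimulated 90 min at 37 C in HBSS/10 mM HEPES/0.1% Tween-20 buffer; beta-galactosidase complementation read by luminescence after 1 h at ambient temperature. Dopamine 57 uM final (EC100) as control.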
B2AR arrestin: qHTS assay of beta-arrestin-biased ligands of beta2-adrenergic receptor | beta-arrestin recruitment to beta2AR, cell-based reporter | Potency, µM (top dose mostly 46.1 µM), most hits filed as activators | 330,000 tested, 0.02% active | AID 492947, 2010; active = well fitted activation curve with a large enough effect; inconclusive = small, poorly fitted or top-dose-only effect; also: nearly all actives have a fitted effect of over 65% in size
Target sequence (P07550 whole entry, looked up): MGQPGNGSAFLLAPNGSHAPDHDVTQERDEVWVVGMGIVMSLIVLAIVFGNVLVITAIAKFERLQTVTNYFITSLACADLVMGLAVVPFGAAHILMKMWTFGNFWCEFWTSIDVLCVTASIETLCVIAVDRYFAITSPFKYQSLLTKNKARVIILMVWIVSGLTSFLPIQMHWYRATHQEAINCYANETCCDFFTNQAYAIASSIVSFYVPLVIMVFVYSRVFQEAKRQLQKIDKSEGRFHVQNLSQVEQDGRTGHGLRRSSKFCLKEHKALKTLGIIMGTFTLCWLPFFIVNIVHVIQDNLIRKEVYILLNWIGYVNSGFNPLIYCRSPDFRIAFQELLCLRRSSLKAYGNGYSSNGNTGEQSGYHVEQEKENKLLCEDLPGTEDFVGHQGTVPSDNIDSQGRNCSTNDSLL
D2 PAM-2: HTS Assay for Positive Allosteric Modulators of the Human D2 Dopamine Receptor: Primary Screen for Potentiators | AID 485347, 2010 | HEK293 T-REx D2, calcium flux, EC20 dopamine potentiation | D(2) dopamine receptor (Homo sapiens), P14416 | 340,000 tested, 0.34% active | potentiation, % at 10 µM;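 active = potentiation over 3 SD above the plate norm, cut at about 30% in these data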
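Primary screen. Calcium kinetics in induced HEK293 T-REx D2 cells: compound pre-addition 180 s, EC20 dopamine, 180 s more.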
D2 antagonist: HTS Assay for Allosteric Antagonists of the Human D2 Dopamine Receptor: Primary Screen for Antagonists. 340,000 tested, 2% active. HEK293 TREx D2 cells, calcium flux, dopamine EC80. D(2) dopamine receptor (Homo sapiens), P14416. inhibition, % at 10 µM; in the data active = inhibition above about 30%; inactive = below that, where a call was filed
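Overnight-induced (tetracycline, 30 C) HEK293 T-REx cells carrying force-coupled D2 receive a no-wash calcium dye, then compound, then EC80 dopamine at 180 s; signals are read kinetically throughout.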
Each line names hits and unclear results; the compound was inactive in the other large screens.

NC(=O)c1cc2ccccc2o/c1=N/NC(=O)c1ccccc1	none
C(=C\c1ccccc1)/C=N/N1CCN(Cc2ccccc2)CC1	D2 antagonist 40
COc1ccc(Nc2cc(C(=O)NCCCN3CCOCC3)c3ccccc3n2)cc1OC	D2 antagonist 30
CCc1nnc(NC(=O)CN2CCC(O)(c3ccccc3OC)CC2)s1	none
COC(=O)C1=C(C(=O)OC)SC(=C2C(=S)C(C)(C)N(C(=O)CC(C)C)c3ccccc32)S1	D2 antagonist 30.3
CCOc1cc([N+](=O)[O-])cc(/C=C2/NC(=O)N(Cc3ccccc3F)C2=O)c1O	none
COc1cccc2sc3cc(C#CC4(O)CCCCC4)ccc3c(=O)c12	D2 ag-2 inconclusive (no result: D2 ag-1, D2 PAM-2, D2 antagonist)
O=C(c1ccc(N2CCC3(CC2)OCCO3)c([N+](=O)[O-])c1)N1CCOCC1	D2 antagonist 31
COC(=O)c1ccc(NC(=S)N2CCN(C(=O)c3ccco3)CC2)cc1	none
CCC(C)(C)n1nnnc1C(c1ccc(O)c(OC)c1)N1CCN(c2nc3ccccc3s2)CC1 (centres undefined)	none
O=[N+]([O-])c1cccc2[nH]ncc12	none (no result: D2 ag-1, B2AR arrestin, D2 PAM-2, D2 antagonist)
COc1ccc(S(=O)(=O)N2CCCCC2)cc1NC(=O)Cc1ccsc1	D2 antagonist 30.2
C/C(=N\NC(=S)Nc1cccc(C)c1)c1ccccc1	none
CCOC(=O)CNC(=O)C12CC3CC(C1)CC(c1ccc(C)cc1)(C3)C2	none
CCOC(=O)C(=O)Nc1ccc(S(=O)(=O)Nc2nccc(C)n2)cc1	none (no result: D2 ag-1, B2AR arrestin, D2 PAM-2, D2 antagonist)
CC1CC(C)(C)Nc2ccc(OC(=O)c3ccco3)cc21 (centres undefined)	D2 PAM-1 112, D2 ag-2 inconclusive
Cc1ccc(Cl)cc1NC(=O)COC(=O)c1ccc(N2CCCC2)c([N+](=O)[O-])c1	D2 antagonist 57 (no result: D2 PAM-1, D2 ag-2)
COc1cccc(N2CCN(C3OC(=O)c4ccccc43)CC2)c1 (centres undefined)	D2 antagonist 30
Cn1cccc1-c1cc(C(=O)N/N=C/c2ccc(Cl)cc2)[nH]n1	D2 antagonist 35
NC(=S)N=Nc1c(O)n(Cc2ccc(Br)cc2)c2ccccc12	D2 PAM-1 52
O=C(c1ccc(F)cc1)C1CCN(C(=O)c2ccc(F)cc2)CC1	D2 antagonist 41
CCN(CC)CCNC(=O)c1ccc(-n2c(-c3ccccc3)cc3c2CCCC3)cc1	none (no result: D2 PAM-1, D2 ag-2, B2AR arrestin, D2 antagonist)
CC(=O)NC(CC(=O)NC(C)c1ccc(Cl)cc1Cl)c1ccccc1 (centres undefined)	D2 antagonist 34
CN(C)c1cc(C(=O)N(C)c2ccccc2)ncn1	none (no result: D2 ag-1, B2AR arrestin, D2 PAM-2, D2 antagonist)
Cc1noc(C)c1CSCC(=O)OCC(=O)Nc1ccc(OC(F)(F)F)cc1	none (no result: D2 ag-1, B2AR arrestin, D2 PAM-2, D2 antagonist)
O=C(c1cccs1)N1CCN(C(=O)C2CCCO2)CC1 (centres undefined)	D2 antagonist 37
Cn1c(=O)c2[nH]c(-c3ccccc3)c(O)c2n(C)c1=O	D2 PAM-1 107.6, D2 ag-2 inconclusive
CCOC(=O)N1CCN(C(=O)CNC(=O)c2nn(-c3ccc(OC)c(OC)c3)c(=O)c3ccccc23)CC1	none
O=C(CCc1nc2ccccc2c(=O)[nH]1)Nc1ccccc1N1CCCCC1	none (no result: D2 ag-1, B2AR arrestin, D2 PAM-2, D2 antagonist)
CC1CC(C)CN(CCOCCSc2ccc(Cl)cc2)C1 (centres undefined)	D2 antagonist 65
Cc1n[nH]c(C)c1N1C(=O)c2cccc3c(N4CCCCCC4)ccc(c23)C1=O	D2 ag-1 83.9
O=C(Nc1ccc2c(c1)OCO2)c1cc(-c2ccccc2Cl)on1	D2 antagonist 37
COC(=O)c1ccccc1NC(=O)CCNC(=O)Cn1cnc2ccccc2c1=O	none (no result: D2 ag-1, D2 PAM-2, D2 antagonist)
CC(=O)c1ccc(N(C(=O)CNC(=O)c2ccco2)C(C(=O)NC2CCCC2)c2ccc(C)o2)cc1 (centres undefined)	none
Cc1ccc(OCC(=O)NNC(=O)C2CCC2)cc1C	none
CCCOc1ccc(C(=O)N(CC(C)C)c2c(N)n(Cc3ccccc3)c(=O)[nH]c2=O)cc1	none
COc1ccc(Nc2cc(C(=O)NCCCN3CCN(C)CC3)c3ccccc3n2)cc1OC	none
COc1ccc(-c2noc(-c3ccccc3C(=O)NCc3ccco3)n2)cc1	none
CC1CC(C)CN(CCCNC(=O)CN2C(=O)CSc3ccc(S(=O)(=O)N4CCCCC4)cc32)C1 (centres undefined)	D2 antagonist 51.8
Cc1cc(C(=O)CSc2nnc(N)s2)c(C)n1CCc1ccc(F)cc1	D2 antagonist 43
CCOC(=O)C(NC(=O)c1ccccc1)=C1C=C(C)OC(C)=C1	D2 PAM-2 30.2
CC(C)OC(=O)CC(=O)c1sc2nc3c(cc2c1N)CN(C)CC3	none
Cc1nn(-c2ccccc2)nc1CNC(=O)C(C)Cc1ccccc1 (centres undefined)	none
O=C(CCCc1ccccn1)c1ccccc1	none (no result: D2 ag-1, B2AR arrestin, D2 PAM-2, D2 antagonist)
c1ccc(-c2ccccc2OCCCN2CCOCC2)cc1	none
N#CC1=C(N)Nc2ncnn2C1c1ccccc1 (centres undefined)	none (no result: D2 PAM-1, D2 ag-2)
Cc1ccc(NC(=O)CSc2nc3[nH]c(=O)cc(O)c3s2)c(Br)c1	D2 antagonist 59
C/C(N)=C(/C#N)C(=O)COC(=O)C1CSC2(c3ccc(F)cc3)CCC(=O)N12 (centres undefined)	none
CN(C)/C=C/C(=O)c1ccc2noc(-c3cccc(F)c3)c2c1	D2 ag-2 46
CCSc1nc2sccc2c(=O)n1-c1ccccc1	none (no result: D2 PAM-2)
COC(=O)CS(=O)(=O)c1ccsc1C(=O)Nc1ccc(F)cc1	D2 antagonist 38
CCCNC(=O)CC(NS(=O)(=O)c1ccc(OC)cc1)c1ccco1 (centres undefined)	D2 PAM-2 35
CC(c1ccccc1)n1cc(C(=O)NCC2CCCO2)nn1 (centres undefined)	D2 antagonist 39.6
